# Shown are actives, neighbours in structure and some others; about 21% of the full set was active somewhere.
# Pf growth 96h = inhibits malaria parasite growth, 96 h. P. falciparum luciferase reporter growth, 96 h. Potency, µM (doses to about 28.7 µM), for inactives: top-dose activity change, negative = inhibition, most hits filed as inhibitors. 320,000 compounds, 6.9% hits; active = well fitted inhibition curve with a large enough effect; inconclusive = small, poorly fitted or top-dose-only effect, or another doubt; inactive = no such curve, though single readings can be large or run the other way; note: potency is the fitted concentration of half-maximal effect; % is set by controls: 0 for no effect and ±100 for the full control effect
#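 Two-generation exposure (96 h) targets delayed-death phenotype. Reporter parasites carrying integrated firefly luciferase, in red cells at 2% hematocrit and 0.05% parasitemia final, kept at 37 C, 5% CO2; luminescence loss indicates inhibition.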
# NS1 function inh = inhibitors of influenza NS1 protein function; 270,000 compounds, 0.4% hits; AID 2326; Potency, µM (highest dose often 46.1 µM), for the others: top-dose activity, positive = more growth; note: potency is the fitted concentration of half-maximal effect; actives are rising curves; nearly all actives have a fitted effect of over 50% in size
#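 A cell-based growth assay was used: compounds that relieve NS1-induced slow growth of budding yeast raise OD600. Assay medium was yeast nitrogen base with ammonium sulphate and -URA supplement, pH 6.0, with 2% galactose.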
# CHX counter = counter-screen for Shiga toxin inhibitors: cycloheximide protein synthesis inhibition. cell reporter, cycloheximide protein synthesis inhibition counterscreen. 300,000 compounds, 12% hits. max response, %; in the data active = max response mostly above about 13%, no sharp cut-off; inactive = mostly below about 14%; note: read at 38.3 µM for the half of the compounds with a filed dose; 0% is about no effect
# Shiga toxin inh = Shiga toxin inhibition; 290,000 compounds, 9.2% hits; AID 2315; inhibition, % at 38.7 µM; Vero cells, Shiga toxin protein synthesis inhibition reporter; in the data active = inhibition mostly above about 28%, no sharp cut-off; inactive = mostly below about 43%; note: 0% is about no effect
# SARS PLP yeast = SARS-CoV PLP inhibition in yeast; Potency, µM (top dose mostly 32.9 µM), for the others: top-dose activity, positive = growth rescue, actives largely listed as activators; S. cerevisiae expressing SARS-CoV PLpro, growth rescue; AID 485353; 330,000 compounds, 0.19% hits; note: potency is the fitted concentration of half-maximal effect; 0% is about no effect; nearly all actives have a fitted effect of over 55% in size
# Pf growth 48h = inhibits P. falciparum growth in the first generation, 48 h; P. falciparum luciferase growth in erythrocytes, 48 h; Potency, µM (doses to about 28.7 µM), for the others: at the top dose activity change, negative = inhibition, usual class: inhibitors; 310,000 compounds, 5.9% hits; AID 504832; active = well fitted inhibition curve with a large enough effect; inconclusive = small, poorly fitted or top-dose-only effect, or another doubt; inactive = no such curve, though single readings can be large or run the other way; note: potency is the fitted concentration of half-maximal effect; % is set by controls: 0 for no effect and ±100 for the full control effect
#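 Parasite viability was followed by luminescence of a genomically integrated firefly luciferase. Cultures held 0.1% parasitemia at 2% hematocrit (final), incubated under 5% CO2 at 37 C.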
# * = called active by the depositor; u = inconclusive; x = no result shown; [ ] = remark or other dose. Unless noted, calls come from the whole dose curve.
SMILES,Pf growth 96h,NS1 function inh,CHX counter,Shiga toxin inh,SARS PLP yeast,Pf growth 48h
CCCn1nc(C(=O)N2CCc3ccccc32)c2ccccc2c1=O,u,x,x,x,5%,u
C/C(=N\O)c1ccc2c3ccccc3n(C)c2c1,-24%,-63%,46*,105*,-10%,101%
Cc1ccc(C2=NN(C(=O)c3ccco3)C(O)(C(F)(F)F)C2)cc1 (stereo not given),12%,-5%,14*,37*,-3%,15%
Cc1cccc(-c2nc(C#N)c(N3CCC(C)CC3)o2)c1,27%,2%,2,-9,4%,33%
CC(C)Oc1cc(-n2c(=S)[nH]c3ccccc3c2=O)c(Cl)cc1Cl,4.7µM*,-29%,-3,-10,-8%,5.9µM*
COc1ccc(-c2cn(-c3ccc(C)c(C)c3)c(=S)[nH]2)cc1OC,2%,10%,11,67,-1%,13µM*
CN(C)S(=O)(=O)c1cccc(C(=O)NCCOC(=O)c2cc(F)c(F)cc2Cl)c1,11%,-1%,-5,-4,-4%,8%
CCc1sc(C(=O)NCc2ccco2)cc1C,15%,-3%,13,64*,-11%,-2%
Cn1c(SCC(=O)Nc2ccc3nc(SCC(=O)N4CCCC4)sc3c2)nnc1-c1ccc(N)cc1,1.3µM*,21%,-2,-5,-2%,x
COCC(C)n1c(C)cc(C(=O)COC(=O)CCc2nc3ccccc3c(=O)[nH]2)c1C (stereo not given),-19%,x,0,-5,3%,-16%
O=C(CN1CCN(Cc2ccccc2)C1=O)NCCCN1CCOCC1,2.9µM*,5%,5,-2,-2%,x
O=C(O)c1cccc(Cn2c(Cl)c(/C=N/NC(=O)c3ccccc3)sc2=O)c1,73%,4%,3,17,0%,-3%
COc1ccccc1C(=O)Nc1ccc2nc3n(c(=O)c2c1)CCCC3,0.52µM*,-2%,2,23,-2%,u
Fc1cccc(NC(=S)N2CCN(c3ccccn3)CC2)c1,-10%,-17%,0,8,4%,0%
COc1ccc(NC(=O)C2CCN(S(=O)(=O)c3ccc4c(c3)NC(=O)CO4)CC2)cc1,-1%,2%,-10,-22,-6%,u
COc1ccc(C(=O)Nc2ccccc2C(=O)Nc2cccnc2)cc1,69%,-2%,14,49*,-6%,5%
N=C(N)SCc1nc2ccccc2c(=O)n1-c1ccccc1,126%,9%,45*,68*,3%,109%
Cc1cc(-c2nnnn2-c2ccc(F)cc2)no1,-2%,1%,-2,-5,0%,1%
CC(C)(C)C(=O)N1CCN(c2nc3ccccc3o2)CC1,u,x,16,27,-2%,4%
CNc1snc(C)c1C(=O)OC(C)C(=O)NCc1ccccc1 (stereo not given),11%,x,x,x,0%,-1%
N=C1S/C(=C\c2cccc3ccccc23)C(=O)N1c1ccc(F)cc1,-12%,3%,0,25,-2%,12µM*
C=CCc1ccccc1OCCn1nnc2ccccc21,14%,-28%,8,x,1%,-4%
COc1ccc(OCCn2c(=N)n(CCO)c3ccccc32)cc1,x,0%,4,-13,6%,-19%
CCOC(=O)c1ccc(NC(=O)N2CCN(Cc3ccccc3)CC2)cc1,-6%,-3%,15*,7,-1%,u
COc1ccc(Cn2nnnc2CN2CCC(c3nc4ccccc4s3)CC2)cc1,182%,-58%,7,2,-2%,12µM*
SMILES,Pf growth 96h,NS1 function inh,CHX counter,Shiga toxin inh,SARS PLP yeast,Pf growth 48h
CCOC(=O)c1sc(=NC(=O)c2ccc(Cl)s2)n(C)c1C,155%,2%,31*,59*,-1%,126%
CCCc1cc(C(=O)Nc2cccnc2Cl)no1,12µM*,-45%,55*,59*,-18%,x
Cc1cccc(NS(=O)(=O)c2cc(C(=O)OC(C)C(=O)NCc3ccc4c(c3)OCO4)ccc2C)c1 (stereo not given),u,u,0,11,-3%,u
CC(C)C(c1nnnn1Cc1ccco1)N1CCN(c2nc3ccccc3s2)CC1 (stereo not given),x,-38%,-6,-7,-4%,u
CCOc1ccc(NC(=O)C(C)Oc2ccccc2C(=O)Nc2ccc(C)c(Cl)c2)cc1 (stereo not given),u,5%,22*,111*,-18%,u
CC1(C)CC(=O)C2=C(C1)Nc1ccccc1N=C2,u,-13%,50*,85*,-23%,136%
N=C(N)N1Cc2ccccc2C(O)C1 (stereo not given),x,x,0,-9,x,x
COc1ccccc1CNS(=O)(=O)c1c(C)[nH]c(C)c1C(=O)N1CCCC1,83%,-1%,-2,-9,3%,10%
Cc1noc(C)c1S(=O)(=O)N1CCN(c2ccccc2Cl)CC1,15µM*,x,x,x,0%,u
CCN(CC)c1ccc(/C=N/N2CCOCC2)c(O)c1,259%,3%,65*,70*,13%,164%
Cc1cccc(N2CCN(Cc3nc(-c4ccc(F)cc4F)oc3C)CC2)n1,10µM*,-1%,2,21,-2%,0%
OCCC1CN(Cc2cccn2-c2ncccn2)CCN1Cc1ccccc1 (stereo not given),13µM*,-4%,-3,-4,0%,-6%
CC(C)(C)C(=O)N1CCN(C(c2ccccc2)c2ccccc2)CC1,10µM*,-9%,-5,6,-3%,12µM*
CC1CCN(c2nc3c(c(=O)n(C)c(=O)n3C)n2Cc2ccccc2)CC1,u,-40%,-2,-14,-3%,13µM*
Clc1ccc(C(c2ccccc2Cl)C(Cl)Cl)cc1 (stereo not given),u,-21%,x,x,x,10µM*
CCCCn1c(N)c(NCC)c(=O)[nH]c1=O,12%,-26%,-4,-4,-4%,11%
CCc1ccc(NC(=O)C2CCCCC2C(=O)O)cc1 (stereo not given),9%,6%,6,-4,-5%,18%
COc1ccccc1NC(=O)Nc1ccc(Cc2ccncc2)cc1,10%,-7%,10,50*,-1%,20%
COc1ccc(C(C#N)N2CCCCCC2)cc1OC (stereo not given),13%,u,-2,7,11%,12%
O=C(Nc1ccc(F)cc1)C(c1ccccc1)N1CCN(S(=O)(=O)c2ccc3ccccc3c2)CC1 (stereo not given),0%,u,-1,-6,-8%,13µM*
COc1ccc(C2CC(c3ccccc3)=NN2c2ccc(S(N)(=O)=O)cc2)cc1 (stereo not given),u,24%,13,15,0%,13µM*
O=C(NCc1ccccc1)Oc1cccc(Cl)c1,13%,-6%,9.6*,72,-28%,26%
O=C(C1=C[C@@H]2[C@H]3C(=O)N(c4ccccc4)C(=O)[C@H]3[C@@H](C(=O)c3ccc(Cl)cc3)N2C=C1)c1ccccc1,u,u,10,-26,-2%,u
O=C(c1cc2ccccc2cc1O)N1CCCC1,-6%,0%,-2,-7,-2%,1%
COc1ccc(S(=O)(=O)N2CCCCCC2)cc1NC(=O)CCCOc1ccccc1,u,x,x,x,-4%,9.3µM*
CCOc1ccc(-n2c(Cc3cc(=O)[nH]c(=O)[nH]3)nnc2SC(C)C)cc1,u,u,2,2,-8%,2%
O=C(Nc1ccccc1)N1CCCN(c2ccc(C(F)(F)F)cc2[N+](=O)[O-])CC1,10µM*,-2%,-4,-2,0%,13µM*
CN(C)c1cc[n+](CCC(=O)Nc2cccc([N+](=O)[O-])c2N)cc1,3.3µM*,-5%,1,-2,-28%,u
